Screens from PubChem.
This is a sample that favours compounds with a hit; in the whole collection about 2.3% have one here.
TMEM16A inh – mouse TMEM16A channel inhibition, primary screen. normalized B-score (activity score, 25-100; higher = stronger inhibition) at 10 µM. hit rate 1.2% among 310,000. AID 588511. Q8BHY3. HEK293 TMEM16A/YFP iodide influx fluorescence, ionomycin;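 active = ratio plate-corrected score three or more library SD toward inhibition, starting fluorescence score within five deviations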;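 note: score derived from kinetic fluorescence span divided by baseline fluorescence per well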
TMEM16A act – activators or potentiators of mouse TMEM16A chloride channel; B-score at 10 µM; Q8BHY3; HEK293 TMEM16A/YFP-H148Q/I152L, iodide quench fluorescence; hits give low values; hit rate 0.3% among 340,000;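 active = fluorescence-ratio B-score plate-corrected deviation score at least 3 library SD below zero, with starting fluorescence score within 5 deviations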;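 note: channel opened by trigger with iodide after compound preincubation; score built on the fluorescence ratio of max minus min over baseline; more negative score means more quench and so TMEM16A activation or potentiation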
CHT block – inhibitors of human choline transporter CHT; hit rate 0.86% among 310,000; B-score at 10 µM; CHT-expressing cells, membrane potential dye, choline response; hits give low values;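 active = B-score over 3 SD under the library average, and starting fluorescence ratio not unusually high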;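 note: choline stimulus applied at its EC90 after an EC20 pre-addition; B-score computed on integrated fluorescence ratio after choline addition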
CHT PAM – allosterically activates the human high affinity choline transporter; CHT-expressing cells, membrane potential dye, choline EC20; hits give high values; LV-AA mutant CHT in HEK293 cells; B-score at 10 µM; hit rate 0.49% among 310,000; AID 488977;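 active = initial fluorescence not abnormally high and integrated response B-score, plate-corrected, over 3 SD above library mean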
TMEM16A reconf – reconfirmed blocker of mouse TMEM16A calcium-activated chloride channel; shares compounds with TMEM16A inh; hit rate 39% among 2,300; inhibition, % at 10 µM; HEK293 TMEM16A/YFP-H148Q, iodide quench fluorescence; ionomycin added to raise cell calcium;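 active = mean duplicate percent inhibition, scaled so buffer wells are 0 and the reference blocker 100, over three buffer SD above buffer mean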
HEK293 Ca mobil – calcium mobilization counter-screen hit for TMEM16A inhibitor series; shares compounds with TMEM16A inh; hit rate 2% among 2,300; calcium response (% of ionomycin), % at 10 µM; TMEM16A/YFP HEK293, Fluo4 calcium mobilization;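 active = duplicate-averaged calcium signal over 20% of the ionomycin maximum, relative to buffer baseline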;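 note: each well's signal is peak minus trough fluorescence divided by its pre-addition baseline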
YFP-HEK293 quench – counter-screen for TMEM16A inhibitors: effect in parental YFP-HEK293 cells; shares compounds with TMEM16A inh; iodide YFP quench, ionomycin; YFP ratio F(max-min)/F0 at 10 µM; 2,300 tested, under 10 active;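 active = yellow fluorescent protein signal ratio exceeding the buffer control mean by over 5 SD of those controls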;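 note: ratio is mean of duplicate wells from kinetic YFP trace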
ClC-1 inh – selectivity of TMEM16A inhibitors: inhibition of rat ClC-1 chloride channel. shares compounds with TMEM16A inh. CHO ClC-1-YFP, iodide influx fluorescence quench; iodide control reads 0, buffer control 100. ratio percent, % at 10 µM. 2,300 tested, under 10 active. AID 652236;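 active = duplicate-mean ratio percent above the mean of iodide-only control wells, which defines zero, plus 5 of their SD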;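 note: higher percent means stronger block of ClC-1 iodide influx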
Target sequence (P35524 whole entry, looked up): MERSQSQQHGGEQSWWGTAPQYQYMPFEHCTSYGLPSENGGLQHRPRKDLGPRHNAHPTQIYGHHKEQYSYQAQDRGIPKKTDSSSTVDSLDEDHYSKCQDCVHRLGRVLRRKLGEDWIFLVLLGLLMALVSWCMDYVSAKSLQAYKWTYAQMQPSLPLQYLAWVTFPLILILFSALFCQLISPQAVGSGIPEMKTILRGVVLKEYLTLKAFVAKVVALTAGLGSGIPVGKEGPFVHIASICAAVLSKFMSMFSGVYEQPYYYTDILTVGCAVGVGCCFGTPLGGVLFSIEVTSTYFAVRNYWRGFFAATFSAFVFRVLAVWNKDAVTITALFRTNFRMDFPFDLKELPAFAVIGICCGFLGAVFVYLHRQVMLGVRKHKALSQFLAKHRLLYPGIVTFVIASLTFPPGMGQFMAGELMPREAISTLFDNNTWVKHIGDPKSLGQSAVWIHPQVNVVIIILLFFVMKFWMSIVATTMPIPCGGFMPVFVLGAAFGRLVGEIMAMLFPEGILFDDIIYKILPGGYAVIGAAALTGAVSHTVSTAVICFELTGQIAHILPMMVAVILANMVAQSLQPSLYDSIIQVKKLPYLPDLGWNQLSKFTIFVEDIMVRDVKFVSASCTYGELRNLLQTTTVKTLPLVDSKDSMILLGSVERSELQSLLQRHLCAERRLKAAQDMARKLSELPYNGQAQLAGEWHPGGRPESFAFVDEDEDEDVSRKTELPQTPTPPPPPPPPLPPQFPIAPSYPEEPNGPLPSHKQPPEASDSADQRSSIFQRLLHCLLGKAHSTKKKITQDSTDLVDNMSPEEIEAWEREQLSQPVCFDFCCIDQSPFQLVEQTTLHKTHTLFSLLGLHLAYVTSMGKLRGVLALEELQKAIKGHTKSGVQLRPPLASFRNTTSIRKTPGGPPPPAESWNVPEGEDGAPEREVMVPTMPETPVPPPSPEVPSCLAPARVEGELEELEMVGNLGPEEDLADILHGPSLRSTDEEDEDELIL
Each line names hits and unclear results; the compound was inactive in the other large screens (follow-up assays come after a bar, where shown).

COc1ccccc1-c1nnc(SCC(=O)Nc2nc(-c3ccccc3)cs2)n1C	TMEM16A inh 100 | TMEM16A reconf 18% | HEK293 Ca mobil inactive | YFP-HEK293 quench inactive | ClC-1 inh inactive
NC(=O)NC(=O)COC(=O)CCCc1c[nH]c2ccccc12	TMEM16A inh 100 | TMEM16A reconf inactive | HEK293 Ca mobil inactive | YFP-HEK293 quench inactive | ClC-1 inh inactive
COc1ccc(/C=N/NC(=O)c2ccc[nH]2)cc1	none
CN(CC(=O)Nc1ccc(Cl)c(C(F)(F)F)c1)C(=O)Cc1n[nH]c(=O)c2ccccc12	TMEM16A inh 100 | TMEM16A reconf 25.5% | HEK293 Ca mobil inactive | YFP-HEK293 quench inactive | ClC-1 inh inactive
Cc1ccc(C)c(OCCC(=O)OCC(=O)Nc2ccc(C)c(S(=O)(=O)N3CCCCC3)c2)c1	TMEM16A inh 25 | TMEM16A reconf inactive | HEK293 Ca mobil inactive | YFP-HEK293 quench inactive | ClC-1 inh inactive
Cn1c(SCC(=O)N2CCN(c3ccccc3)CC2)nnc1-c1c[nH]c2ccccc12	TMEM16A inh 100 | TMEM16A reconf 21% | HEK293 Ca mobil inactive | YFP-HEK293 quench inactive | ClC-1 inh inactive
CCOC(=O)[C@H]1[C@H]2COc3ccc(Cl)cc3[C@@H]2N2C(=O)[C@@H](CO)NC(=O)[C@@]12C	none (no result: TMEM16A inh, CHT block, CHT PAM)
Cc1ccc(NC(=O)COC(=O)CNC(=O)C2CCCCC2)c(Br)c1	none
Cc1cc(/C=N/NC(=O)c2c(Br)cnn2C)c(C)n1-c1cccc(Br)c1	none
CCOc1ccc(C(CC(=O)O)NC(=O)C(CC)c2ccccc2)cc1 (stereo not given)	none
CN(Cc1cccc(Cl)c1)C(=O)C1CCC(=O)N(C2CC2)C1 (stereo not given)	none
CCOC(=O)c1ccc(NC(=O)c2cc(S(=O)(=O)N3CCOCC3)ccc2O)cc1	TMEM16A inh 25 | TMEM16A reconf 37% | HEK293 Ca mobil inactive | YFP-HEK293 quench inactive | ClC-1 inh inactive
O=C(Nc1cccc(S(=O)(=O)N2CCCCC2)c1)c1ccccc1NS(=O)(=O)c1ccc(F)cc1	TMEM16A inh 100 | TMEM16A reconf 40% | HEK293 Ca mobil inactive | YFP-HEK293 quench inactive | ClC-1 inh inactive
CN=C1S/C(=C\c2ccc(O)c(Br)c2)C(=O)N1C	TMEM16A inh 25 (no result: CHT block, CHT PAM) | TMEM16A reconf inactive | HEK293 Ca mobil inactive | YFP-HEK293 quench inactive | ClC-1 inh inactive
CC1CCCN(C(=O)CSCC(=O)Nc2nc(-c3cccs3)cs2)C1 (stereo not given)	none
C[C@H]1COc2c(C3(N)CC3)c(F)cc3c(=O)c(C(=O)O)cn1c23	none (no result: TMEM16A act)
CCC(C)Sc1ccc([C@H]2N[C@@](C)(C(=O)OC)[C@H]3C(=O)N(CC)C(=O)[C@@H]23)cc1OC (stereo not given in full)	none (no result: TMEM16A inh, CHT block, CHT PAM)
O=c1ccn(Cc2ccccc2)c(SCc2ccccc2)n1	none (no result: TMEM16A inh, CHT block, CHT PAM)
O=C(Nc1cccc(C(F)(F)F)c1)c1cc[n+]([O-])cc1	TMEM16A inh 100 | TMEM16A reconf inactive | HEK293 Ca mobil inactive | YFP-HEK293 quench inactive | ClC-1 inh inactive
Cc1onc(-c2ccccc2)c1C(=O)NC(=S)NNC(=O)c1cc(-c2ccc(F)cc2)n[nH]1	TMEM16A inh 25 | TMEM16A reconf inactive | HEK293 Ca mobil inactive | YFP-HEK293 quench inactive | ClC-1 inh inactive
O=C(COc1ccccc1F)OCC(=O)c1ccc([N+](=O)[O-])cc1	none (no result: TMEM16A inh, CHT block, CHT PAM)
Cn1c(=O)c2c(ncn2CCNC2=NCCCCC2)n(C)c1=O	none
CC(=O)N1CCCc2cc(S(=O)(=O)N3CCCC(C(=O)N4CCN(c5ccccc5)CC4)C3)ccc21 (stereo not given)	none
O=C(COc1ccc(Nc2ccccc2)cc1)Nc1ccncc1	TMEM16A inh 100 | TMEM16A reconf 18% | HEK293 Ca mobil inactive | YFP-HEK293 quench inactive | ClC-1 inh inactive
Clc1ccc(Cn2cnc3ccccc32)cc1	TMEM16A inh 100 | TMEM16A reconf 23% | HEK293 Ca mobil inactive | YFP-HEK293 quench inactive | ClC-1 inh inactive
O=C(O)CN1C(=O)c2ccc(C(=O)c3ccccc3)cc2C1=O	none
CCN(CC)S(=O)(=O)c1cc(C(=O)Nc2ccncc2)ccc1Cl	TMEM16A inh 100 | TMEM16A reconf inactive | HEK293 Ca mobil inactive | YFP-HEK293 quench inactive | ClC-1 inh inactive
C/C(=N\NC(=O)c1nn(C)cc1Cl)c1ccncc1	none
COC(=O)CCC(=O)OC1(C)C(=O)C=C2C=C(C3CC3)N(CC3CC3)C=C2C1=O (stereo not given)	none
COc1ccccc1-c1nc(C#N)c(N2CCC(Cc3ccccc3)CC2)o1	TMEM16A inh 100 | TMEM16A reconf inactive | HEK293 Ca mobil inactive | YFP-HEK293 quench inactive | ClC-1 inh inactive
Cc1ccc2c(Cl)c(C)c(N3CCOCC3)nc2n1	none (no result: TMEM16A inh, CHT block, CHT PAM)
CC(C)CC(=O)c1c[nH]c(C(=O)NCCCN2CCOCC2)c1	TMEM16A inh 25 | TMEM16A reconf inactive | HEK293 Ca mobil inactive | YFP-HEK293 quench inactive | ClC-1 inh inactive
O=S(=O)(NC1CCCCC1Nc1ccc(Cl)cc1)c1ccccc1 (stereo not given)	TMEM16A inh 25 | TMEM16A reconf inactive | HEK293 Ca mobil inactive | YFP-HEK293 quench inactive | ClC-1 inh inactive
O=C(NC1CCCCC1)C(c1ccc2ncccc2c1)N(Cc1ccco1)C(=O)c1ccc2c(c1)OCCO2 (stereo not given)	none
COc1ccc(C(C)=O)cc1CC(=O)Nc1ccc2c(c1)CCC2	none
c1nc(NCC2CCCO2)c2[nH]cnc2n1 (stereo not given)	TMEM16A inh 25 | TMEM16A reconf inactive | HEK293 Ca mobil inactive | YFP-HEK293 quench inactive | ClC-1 inh inactive
CCCCOC(=O)n1c(=O)oc2ccc(S(=O)(=O)N3CCCCC3)cc21	TMEM16A inh 25 | TMEM16A reconf 20% | HEK293 Ca mobil inactive | YFP-HEK293 quench inactive | ClC-1 inh inactive
COC(=O)c1ccc(N2C(=O)c3ccc(OC)c(OC)c3C2=O)cc1	none
ClCC(CNCc1ccccc1)c1ccccc1 (stereo not given)	none (no result: TMEM16A inh, CHT block, CHT PAM)
Cc1cc2nc3c(nc2cc1C)CCCC3	none
Cc1cc(NC(=O)C(C)Sc2nnc(NCc3ccco3)s2)no1 (stereo not given)	none (no result: TMEM16A inh, CHT block, CHT PAM)
CCOC(=O)c1ccc(NC(=S)NCCc2ccccc2)cc1	TMEM16A inh 25 | TMEM16A reconf 18% | HEK293 Ca mobil inactive | YFP-HEK293 quench inactive | ClC-1 inh inactive
CCN(CC)S(=O)(=O)c1ccc(Oc2ccc(S(=O)(=O)N(CC)CC)cc2)cc1	TMEM16A inh 100 | TMEM16A reconf inactive | HEK293 Ca mobil inactive | YFP-HEK293 quench inactive | ClC-1 inh inactive
